# The supplement of paper PMC9446081
# ± gives the standard deviation of the averaged measurements.
# Biological target: MurC (UniProt C4ZRI6)
# Assay: relative enzymatic activity vs untreated control (fraction); higher = less inhibition
# Conditions: 100 µM; incubation time: 2 h at 37 C
# Experimental: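 In vitro enzymatic inhibition assays (ProFoldin kits) for 12 purified essential E. coli enzymes or complexes, each treated with 218 active antibacterial compounds at 100 µM for 2 h at 37°C. Read-outs were fluorescence or absorbance (phosphate detection, dye binding), converted to activity via standard curves and expressed relative to untreated DMSO controls.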
# MurC, sequence (C4ZRI6 whole entry, looked up): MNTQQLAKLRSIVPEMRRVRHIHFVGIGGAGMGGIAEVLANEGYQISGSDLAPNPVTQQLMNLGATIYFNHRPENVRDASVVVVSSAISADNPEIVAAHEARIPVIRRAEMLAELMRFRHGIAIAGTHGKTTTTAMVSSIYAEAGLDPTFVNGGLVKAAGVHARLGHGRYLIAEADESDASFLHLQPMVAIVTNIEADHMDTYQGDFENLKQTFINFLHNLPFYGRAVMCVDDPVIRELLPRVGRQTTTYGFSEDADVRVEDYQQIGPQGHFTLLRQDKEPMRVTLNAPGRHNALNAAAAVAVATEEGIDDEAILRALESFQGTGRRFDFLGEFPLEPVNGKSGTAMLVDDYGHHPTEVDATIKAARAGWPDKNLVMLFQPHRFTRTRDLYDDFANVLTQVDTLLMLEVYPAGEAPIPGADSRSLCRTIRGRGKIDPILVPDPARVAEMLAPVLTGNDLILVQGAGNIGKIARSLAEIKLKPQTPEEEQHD
row,SMILES,relative enzymatic activity
1,CC(C)(ON=C(C(=O)NC1C(=O)N2C(C(=O)[O-])=C(C[n+]3ccccc3)CSC12)c1csc(N)n1)C(=O)O (stereo not given),0.704 ± 0.14
2,C=CC1=C(C(=O)O)N2C(=O)[C@@H](NC(=O)/C(=N/O)c3csc(N)n3)[C@H]2SC1,0.917 ± 0.017
3,CCCC[P+](CCCC)(CCCC)Cc1ccc(NC(=O)[C@H](Cc2ccc3ccccc3c2)N/C(=N/C2CCCCC2)NC2CCCCC2)cc1,0.557 ± 0.44
4,Cc1cn([C@H]2C[C@H](N=[N+]=[N-])[C@@H](CO)O2)c(=O)[nH]c1=O,1.08 ± 0.11
5,CC(C)(O/N=C(\C(=O)N[C@@H]1C(=O)N2C(C(=O)O)=C(C[N+]3(CCNC(=O)c4ccc(O)c(O)c4Cl)CCCC3)CS[C@H]12)c1csc(N)n1)C(=O)O,0.83 ± 0.29
6,Cc1cc(C(C)(C)CC(C)(C)C)ccc1OCCOCC[N+](C)(C)Cc1ccccc1.[Cl-],0.647 ± 0.59
7,Nc1nc(/C(=N/O)C(=O)N[C@@H]2C(=O)N3C(C(=O)O)=C(/C=C4\CCN([C@@H]5CCNC5)C4=O)CS[C@H]23)ns1,0.717 ± 0.24
8,CON=C(C(=O)NC1C(=O)N2C(C(=O)[O-])=C(CSc3nc(=O)c([O-])nn3C)CSC12)c1csc(N)n1.O.O.O.[Na+].[Na+] (stereo not given),1.041 ± 0.0071
9,CN1CCN(c2c(F)cc3c(=O)c(C(=O)O)cn4c3c2OCN4C)CC1,0.954 ± 0.1
10,CO/N=C(\C(=O)N[C@@H]1C(=O)N2C(C(=O)O)=C(C)CS[C@H]12)c1csc(N)n1,0.884 ± 0.037
11,CC1CN(c2c(F)c(N)c3c(=O)c(C(=O)O)cn(C4CC4)c3c2F)CC(C)N1 (stereo not given),0.989 ± 0.12
12,CN1CCN(c2c(F)cc3c(=O)c(C(=O)O)cn4c3c2SCC4)CC1,0.895 ± 0.076
13,CON=C(C(=O)NC1C(=O)N2C(C(=O)OCOC(=O)C(C)(C)C)=C(C=Cc3scnc3C)CSC12)c1csc(N)n1 (stereo not given),0.659 ± 0.044
14,COc1c(N2CCNC(C)C2)c(F)cc2c(=O)c(C(=O)O)cn(C3CC3)c12 (stereo not given),1 ± 0.027
15,CO/N=C(\C(=O)N[C@@H]1C(=O)N2C(C(=O)O)=C(CSC(=O)c3ccco3)CS[C@H]12)c1csc(N)n1,0.977 ± 0.095
16,NC(=O)[C@@H]1C(=O)C[C@@H]2C[C@@H]3Cc4cccc(O)c4C(=O)[C@@H]3C(=O)[C@]2(O)C1=O,1.17 ± 0.092
17,Cc1cc(O)c(C(=O)NC(C(=O)NC2C(=O)N3C(C(=O)O)=C(CSc4nnnn4C)CSC23)c2ccc(O)cc2)cn1 (stereo not given),0.971 ± 0.12
18,CON=C1CN(c2nc3c(cc2F)c(=O)c(C(=O)O)cn3C2CC2)CC1CN.CS(=O)(=O)O (stereo not given),0.669 ± 0.18
19,CC1CN(c2c(F)c(F)c3c(=O)c(C(=O)O)cn(C4CC4)c3c2F)CC(C)N1 (stereo not given),0.891 ± 0.082
20,CN(C)C1C(O)=C(C(N)=O)C(=O)C2(O)C(O)=C3C(=O)c4c(O)cccc4C(C)(O)C3C(O)C12.Cl (stereo not given),1.09 ± 0.081

row,SMILES,relative enzymatic activity
1,C/C(=C\C(=O)OCCCCCCCCC(=O)O)C[C@@H]1OC[C@H](C[C@@H]2O[C@H]2[C@@H](C)[C@H](C)O)[C@@H](O)[C@H]1O,0.891 ± 0.065
2,CON=C(C(=O)N[C@@H]1C(=O)N2C(C(=O)OCOC(=O)C(C)(C)C)=C(C=Cc3scnc3C)CS[C@H]12)c1csc(N)n1,0.769 ± 0.15
3,Nc1ncn(C2OC(CO)C(O)C2O)c(=O)n1 (stereo not given),0.989 ± 0.025
4,CC1CCc2c(N3CCC(O)CC3)c(F)cc3c(=O)c(C(=O)O)cn1c23 (stereo not given),0.92 ± 0.079
5,CN1CCN(c2cc3c(cc2F)c(=O)c(C(=O)O)cn3-c2ccc(F)cc2)CC1.Cl,0.9809 ± 0.0032
6,Cl.N=C(N)n1cccn1,0.968 ± 0.063
7,CCC=C(C(=O)NC1C(=O)N2C(C(=O)OCOC(=O)C(C)(C)C)=C(COC(N)=O)CSC12)c1csc(N)n1.Cl (stereo not given),0.843 ± 0.14
8,CN(C)C1C(O)=C(C(N)=O)C(=O)C2(O)C(O)=C3C(=O)c4c(O)cccc4C(C)(O)C3CC12.Cl (stereo not given),1.05 ± 0.039
9,N[C@@H]1CC[C@@H](c2ccc(Cl)c(Cl)c2)c2ccccc21,0.806 ± 0.12
10,COC1C=COC2(C)Oc3c(C)c(O)c4c(O)c(c5c(nc6cc(C)ccn65)c4c3C2=O)NC(=O)C(C)=CC=CC(C)C(O)C(C)C(O)C(C)C(OC(C)=O)C1C (stereo not given),0.715 ± 0.08
11,CC[C@H]1OC(=O)[C@H](C)[C@@H](O[C@H]2C[C@@](C)(OC)[C@@H](O)[C@H](C)O2)[C@H](C)[C@@H](O[C@@H]2O[C@H](C)C[C@H](N(C)C)[C@H]2O)[C@](C)(O)C[C@@H](C)C(=O)[C@H](C)[C@@H](O)[C@]1(C)O,0.959 ± 0.064
12,COC(=O)N/N=C/c1ccc([N+](=O)[O-])o1,1.01 ± 0.15
13,COc1cc2c(cc1OC)C(=O)C(CC1CCN(Cc3ccccc3)CC1)C2.Cl (stereo not given),0.993 ± 0.29
14,O=C1OCCN1N=Cc1ccc([N+](=O)[O-])o1,1.03 ± 0.054
15,CCCCCCCCCCCCCCCC[N+](C)(C)C,0.568 ± 0.56
16,CCn1cc(C(=O)O)c(=O)c2cc(F)c(N3CCNCC3)cc21,1 ± 0.082
17,CC1(C)S[C@@H]2[C@H](NC(=O)[C@H](N)c3ccccc3)C(=O)N2[C@H]1C(=O)OCOC(=O)[C@@H]1N2C(=O)C[C@H]2S(=O)(=O)C1(C)C,1.08 ± 0.1
18,O=C1CN(/N=C/c2ccc([N+](=O)[O-])o2)C(=O)N1,1.33 ± 0.34
19,CC[C@H]1OC(=O)C[C@@H](O)[C@H](C)[C@@H](O[C@@H]2O[C@H](C)C[C@H](N(C)C)[C@H]2O)[C@@H](CC=O)C[C@@H](C)C(=O)/C=C/[C@]2(C)O[C@H]2[C@@H]1C,1.02 ± 0.099
20,CCC(C)C1NC(=O)C(CCNCS(=O)(=O)[O-])NC(=O)C(NC(=O)C(CCNCS(=O)(=O)[O-])NC(=O)C(NC(=O)C(CCNCS(=O)(=O)[O-])NC(=O)CCCCC(C)C)C(C)O)CCNC(=O)C(C(C)O)NC(=O)C(CCNCS(=O)(=O)[O-])NC(=O)C(CCNCS(=O)(=O)[O-])NC(=O)C(C(C)CC)NC1=O.[Na+].[Na+].[Na+].[Na+].[Na+] (stereo not given),1.05 ± 0.03
